Records with an inconclusive call do not appear. Where a call stands in place of a potency, no number is given. Active and inactive are the calls of the source. The call rests on the fitted dose curve; in most records, active means well fitted cell-killing curve with a large enough effect in the repeat runs; inconclusive means weak or mixed curves, or effect the other way; inactive means flat fitted curve, though single readings scatter.
Legend:
[1] = cAMP Responsive Elements (CRE) small molecule antagonists, cell-based qHTS assay: qHTS cell viability counter screen (AID 2060913); further: nearly all actives have a fitted effect of over 40% in size
Procedure, shortened: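 CRE-bla HEK293T cells were seeded in assay medium with 10% dialyzed FBS, incubated 18 hrs at 37 C, then exposed to compounds plus 0.25 uM final NKH477 for 3 hrs. Viability was read by CellTiter-Glo luminescence after 30 min, in the same wells.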

[2] = cAMP Responsive Elements (CRE) small molecule agonists, cell-based qHTS assay: qHTS cell viability counter screen (AID 2060914); further: nearly all actives have a fitted effect of over 50% in size
Procedure, shortened: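 In the same wells as the reporter read, viability of CRE-bla HEK 293T cells was quantified by CellTiter-Glo luminescence after a 3 h compound exposure.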
Potency means the concentration at half of the fitted maximal effect.

SMILES | Potency [1] | Potency [2]
CCNc1nc(NC(C)(C)C)nc(OC)n1 | inactive | inactive
O=C(Nc1ncc([N+](=O)[O-])s1)c1cccs1 | 21.1 µM (active) | 11.9 µM (active)
O=C(O)Cc1cccc2ccccc12 | inactive | inactive
CCN(CC)CCSC(=O)C(c1ccccc1)c1ccccc1 | inactive | inactive
O=c1[nH]ncc2ccccc12 | inactive | inactive
CC(CO)(CO)CO | inactive | inactive
CC(=O)O[C@@]12CO[C@@H]1C[C@H](O)[C@@]1(C)C(=O)[C@H](O)C3=C(C)[C@@H](OC(=O)[C@H](O)[C@@H](NC(=O)OC(C)(C)C)c4ccccc4)C[C@@](O)([C@@H](OC(=O)c4ccccc4)[C@H]21)C3(C)C | inactive | inactive
Clc1ccc2cc3ccccc3cc2c1 | inactive | inactive
C=COCCOCCOCCOC=C | inactive | inactive
O=C(O)Cc1c[nH]c2ccccc12 | inactive | inactive
O=C(O)c1ccc(OCCCOc2ccc(C(=O)O)cc2)cc1 | inactive | inactive
O=C(OCCc1ccccc1)c1ccccc1 | inactive | inactive
Cc1ncc(CO)c(CO)c1O | inactive | inactive
NCc1ccc(S(N)(=O)=O)cc1 | inactive | inactive
CC1(C)[C@H]2CC[C@]1(C)[C@H](O)C2 | inactive | inactive
NCCNc1cccc2ccccc12 | inactive | inactive
CCC(C)C1CCCCC1=O (stereo not drawn) | inactive | inactive
CCCCC(CC)COP(=O)(O)O (stereo not drawn) | inactive | inactive
N=C1C=CC(=C(c2ccc(N)cc2)c2ccc(N)cc2)C=C1 | 50.8 µM (active) | inactive

From PubChem BioAssay (Tox21)
